Source: PubChem (National Center for Advancing Translational Sciences (NCATS))
RGS12 GoLoco inh – RGS12 GoLoco-Gai1 interaction inhibition; Gai1:RGS12 GoLoco peptide FP, rhodamine, 10 min; Potency, µM (top dose mostly 61.6 µM), for inactives: top-dose activity, negative = inhibition, actives largely listed as inhibitors; hit rate 0.44% among 230,000; P63096; active = well fitted inhibition curve with a large enough effect, not every such curve was filed as active; inactive = no such curve, though single readings can be large or run the other way; also: nearly all actives have a fitted effect of over 30% in size
Target sequence (P63096 whole entry, looked up): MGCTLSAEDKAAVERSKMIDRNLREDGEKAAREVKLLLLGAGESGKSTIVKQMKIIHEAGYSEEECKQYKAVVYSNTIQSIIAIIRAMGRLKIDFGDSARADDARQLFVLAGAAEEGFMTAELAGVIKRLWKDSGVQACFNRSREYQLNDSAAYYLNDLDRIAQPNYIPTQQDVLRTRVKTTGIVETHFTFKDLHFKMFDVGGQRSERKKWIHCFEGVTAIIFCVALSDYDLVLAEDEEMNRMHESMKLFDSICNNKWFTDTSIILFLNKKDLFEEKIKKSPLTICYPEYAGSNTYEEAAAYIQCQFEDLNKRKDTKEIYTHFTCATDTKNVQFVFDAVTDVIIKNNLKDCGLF
TR SRC2 fluor cs – alters Texas Red total fluorescence, flagging assay interference; Potency, µM (doses to about 106 µM), without a hit: top-dose fluorescence change, negative = quenching; TRb/SRC2 Texas Red total fluorescence interference; AID 1479; hit rate 0.29% among 280,000; active = well fitted curve in either direction with a large enough effect; inconclusive = small, poorly fitted or top-dose-only effect
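Flags fluorescent or light-absorbing compounds by total fluorescence, S + 2P, at 555 nm excitation and 632 nm emission. Mixture: 20 nM Texas Red SRC2 peptide, 0.6 uM human TRb LBD, 1 uM T3, 5% DMSO; compound exposure 5 h at ambient temperature.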
Tau fibril ThT – inhibitors of human tau fibril formation, thioflavin T binding. P10636. recombinant tau K18 P301L, heparin-induced fibrillization, ThT fluorescence. Potency, µM (highest dose often 57.4 µM), without a hit: top-dose activity, negative = inhibition, usual class: inhibitors. hit rate 2.1% among 270,000. AID 1460; also: nearly all actives have a fitted effect of over 55% in size
Target sequence (P10636 561-689 P618L limits assumed): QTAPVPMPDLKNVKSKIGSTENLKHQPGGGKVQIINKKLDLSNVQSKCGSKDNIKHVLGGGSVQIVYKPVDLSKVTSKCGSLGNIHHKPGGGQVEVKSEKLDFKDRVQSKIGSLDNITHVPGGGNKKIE
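Fibril formation assay: tau K18 P301L at 15 uM with trace Alexa 594 label, heparin inducer 20 uM, pH 7 sodium acetate buffer, 37 C for 6 hr; endpoint ThT signal.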
TRb-SRC2 inh – inhibitors of human thyroid hormone receptor beta-SRC2 interaction. P10828. TRbeta-SRC2 peptide binding, fluorescence polarization; receptor liganded with 1 µM T3. Potency, µM (highest dose often 106 µM), without a hit: at the highest dose activity change, negative = inhibition, usual class: inhibitors. hit rate 0.065% among 280,000. AID 1469;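 also: plate controls were bound peptide for no effect and peptide without receptor for full effect; nearly all actives have a fitted effect of over 50% in size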
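Read-out is fluorescence polarization (555 nm excitation, 632 nm emission) of a Texas Red SRC2 coactivator peptide; loss of signal reflects blocked binding to human TRb ligand-binding domain in the presence of 1 uM T3.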
Tau fibril FP – tau fibrillization inhibition (FP). P10636. K18 P301L tau heparin fibrillization, Alexa594 FP, 6 h. Potency, µM (top dose mostly 57.7 µM), inactives show top-dose activity, negative = inhibition, hits mostly inhibitors. hit rate 0.39% among 280,000. AID 1468; also: nearly all actives have a fitted effect of over 55% in size
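FP of Alexa 594-tau after heparin (20 uM) induction. Substrate: human K18 P301L, 15 uM unlabeled, 0.24 uM labeled. Buffer 100 mM sodium acetate pH 7. 6 hr, 37 C.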
Tau fluor cs – counter-screen for tau fibril formation inhibitors. Potency, µM (titrated, usually from 57.7 µM), without a hit: top-dose activity change, negative = decrease. AID 1463. tau K18 P301L (four-repeat tau fragment) Alexa594 fluorescence, heparin fibrillization. hit rate 0.93% among 280,000; also: nearly all actives have a fitted effect of over 55% in size
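Human K18 P301L tau (15 uM unlabeled plus 0.24 uM Alexa 594-labeled, final) in 100 mM sodium acetate pH 7 was mixed with compound and 20 uM heparin and incubated 6 hr at 37 C.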
* hit, by the source's call; ? = inconclusive; . = no result given; [ ] = another dose, or the depositor's remark. Most compounds without a hit are left out; they make up all but 3.1% or so of the library. Unless noted, calls follow the shape of the dose curve; as a rule, active = well fitted curve in the direction sought with a large enough effect; inconclusive = small, poorly fitted or top-dose-only effect, or another doubt; inactive = no such curve, though single readings can be large; an effect the other way counts as inactive or inconclusive. Unless noted, % is scaled to controls: 0 for no effect and ±100 for the full control effect; potency is read from the fitted curve at half-maximal effect.

SMILES	RGS12 GoLoco inh	TR SRC2 fluor cs	Tau fibril ThT	TRb-SRC2 inh	Tau fibril FP	Tau fluor cs
Cc1ccc(CNc2nc(-c3cccs3)nc3ccccc23)cc1	-4.8%	-2.3%	-13.8%	-2.0%	39.8µM*	?
CCc1ccc(NC(=O)c2sc3nc(C)c(Cl)c(C)c3c2NC(=O)c2ccccc2OC)cc1	.	10µM*[quencher]	?	-9.2%	-10.5%	-5.5%
Cc1ccc(C(=O)COC(=O)c2ccc(O)cc2)cc1	7.2%	-0.8%	?	6.8%	-2.2%	-13.1%
O=C1Nc2ccccc2C1Cc1ccc(Br)cc1 (stereo not drawn)	.	-22.0%	-2.0%	1.9%	4.3%	-13.8%
CCOc1cc(/C=C2\NC(=S)N(c3c(C)n(C)n(-c4ccccc4)c3=O)C2=O)ccc1O	50.3%	-2.2%	-17.8%	14.6%	-1.8%	0.0%
Cc1csc(C2=C(O)CN(c3ccc4c(c3)OCCOCCOCCOCCO4)C2=N)n1	10.5%	-1.8%	1.0%	-3.6%	4.2%	4.0%
CCc1ccc2c(c1)C1(NN=C(c3ccc(C)cc3)S1)C(=O)N2 (stereo not drawn)	8.0%	-4.7%	?	-6.8%	0.8%	?
CCN(Cc1cccc(S(=O)(=O)O)c1)c1ccc(C(=C2C=CC(=[N+](CC)Cc3cccc(S(=O)(=O)[O-])c3)C=C2)c2ccccc2)cc1	.	89.1µM*[quencher]	.	?	.	.
Cn1cccc1/C=C1\SC(=Nc2ccc(O)cc2)NC1=O	54.6%	-3.9%	4.47µM*	2.3%	1.1%	?
CCOC(=O)N1CCN(c2nc(-c3ccc(OC)cc3)no2)CC1	-14.7%	-1.0%	?	-14.2%	-3.0%	-10.9%
Cc1ccc(N=C2NC(=O)/C(=C/c3cn(C)c4ccccc34)S2)cc1C	142.8%	0.3%[53 µM]	3.98µM*	-6.6%[53 µM]	15.2%	?
CCOc1cccc(C=Nc2cc(C)cc(C)c2O)c1O	49.2%	-9.4%	25.1µM*	-5.1%	?	?
N#C/C(=C/c1ccc(O)c([N+](=O)[O-])c1)C(=O)Nc1ccccc1	0.5%	-6.0%	8.91µM*	-1.2%	8.1%	?
COc1ccc(O)c(-c2cc(-c3cccc(Br)c3)n[nH]2)c1	5.7%	-3.7%	?	-7.3%	2.3%	14.1µM*[quencher]
COc1ccc(-c2ccc(=O)n(CC(=O)Nc3ccc(OC)c(OC)c3)n2)cc1	.	-0.7%	-14.2%	2.7%	-3.7%	-23.9%
COc1cc(OC)cc(C(=O)Nc2ccc3nc(N4CCCCC4)cc(C)c3c2)c1	.	-1.7%	?	3.2%	?	?
COc1ccc(-c2[nH]c(-c3cc(OC)c4c(c3)OCO4)nc2-c2ccccc2)cc1	21.9%	-1.8%	?	10.4%	?	12.6µM*[quencher]
O=C(Cc1ccccc1)NNC(=O)Nc1cccc(Cl)c1	12.6%	2.4%	1.7%	-0.2%	-2.9%	-2.5%
CCN1CCc2c(sc(-n3cccc3)c2C(C)NC(=O)Nc2ccc(Br)cc2)C1 (stereo not drawn)	.	10.4%	-3.8%	-1.0%	25.1µM*	?
O=C(NCCn1cc(SCc2ccccc2F)c2ccccc21)c1cccs1	.	-1.7%	?	15.8%	-15.7%	?
COC(=O)c1c(SCC(=O)Nc2ccccc2OC)[nH]c2ccccc2c1=O	.	1.9%	14.1µM*	14.8%	3.5%	?
COc1ccc(/C=C/C(=O)c2ccc(OC)cc2OC)c(OC)c1	-0.1%	0.3%	?	6.0%	5.2%	-19.2%
COC(=O)C1=C(C)N(c2cc(C)cc(C)c2)/C(=C/c2ccc(O)cc2)C1=O	2.2%	-2.7%	31.6µM*	4.6%	1.6%	-20.1%
Cc1ccc(-c2nc(CS(=O)(=O)CC(=O)NCc3ccc(Cl)cc3)c(C)o2)cc1	.	-2.9%	2.2%	-2.2%	-13.4%	-5.0%
Cc1nc(N)sc1-c1csc(Nc2ccccn2)n1	16.0%	-1.1%	12.6µM*	-2.0%	?	14.1µM*[quencher]
SMILES	RGS12 GoLoco inh	TR SRC2 fluor cs	Tau fibril ThT	TRb-SRC2 inh	Tau fibril FP	Tau fluor cs
O=c1c(O)c(-c2ccc(O)c(O)c2)oc2c(OC[C@@H]3O[C@@H](O)[C@@H](O)[C@H](O)[C@H]3O)c(O)cc(O)c12	-7.2%	-17.0%	10µM*	-8.5%	-14.6%	-20.8%
CCC1CN(C(=O)NCc2ccc(C)cc2)c2ccccc2O1 (stereo not drawn)	.	?	?	-7.6%	?	15.8µM*[quencher]
Cc1c2c(c(O)c3c(O)cccc13)C(=O)O[C@H]2C1C(N(C)C)C(O)=C(C(N)=O)C(=O)[C@H]1O (stereo partly drawn)	.	22.4µM*[quencher]	.	?	.	.
CCCC(=O)NCC(c1ccc2c(c1)OCO2)N1CCN(c2ccc(F)cc2)CC1 (stereo not drawn)	.	-6.5%	-4.7%	4.8%	4.8%	-4.3%
Cc1cccc(C(=O)NC2CCN(C(=O)N3CCOCC3)CC2)c1	7.5%	0.6%	3.5%	0.8%	3.9%	5.5%
COc1ccc(-c2oc3ccccc3c(=O)c2O)cc1	1.4%	-0.6%	-4.1%	5.0%	-3.6%	-1.1%
Cn1c2c(c(=O)[nH]c1=O)C(c1ccc(O)cc1)C1=C(N2)c2ccccc2C1=O (stereo not drawn)	18.3%	-6.2%	22.4µM*	5.6%	3.6%	?
CC(O)CNc1nc2sc3c(c2c(=O)n1CCc1ccccc1)CCCCC3 (stereo not drawn)	10.1%	7.3%	?	0.8%	12.0%	10µM*[quencher]
CCCN(CCC)CCNC(=O)C1CC(=O)N(c2ccc(OC)cc2)C1c1ccc(OC)cc1 (stereo not drawn)	6.9%	-3.2%	3.7%	-5.4%	3.6%	3.5%
COc1ccc(Sc2ccccc2CN(C)C)cc1OC	-2.2%	-0.6%	-1.4%	-11.0%	-4.5%	-3.4%
O=C(/C=C/c1ccc2c(c1)OCO2)Nc1c(C(=O)O)[nH]c2ccccc12	-23.8%	-31.7%	12.6µM*	2.6%	10.3%	-29.2%
Cc1ccc(NC(=O)Cn2c(SCc3cccc(F)c3)nc3ccncc32)c(C)c1	.	0.1%	-8.8%	7.1%	-10.6%	-8.8%
Cc1cccc(CC(=O)Nc2cc(C)c3c(=O)oc4ccccc4c3n2)c1	34.6%	2.7%	3.7%	-17.2%	-15.5%	-11.1%
COc1ccc(OC)c(NC(=S)N(CCc2c(C)[nH]c3ccc(C)cc23)Cc2cccs2)c1	7.8%	2.1%	-15.4%	14.6%	12.7%	8.91µM*[quencher]
Cc1cc(C)c(/C=C/c2onc(C)c2S(=O)(=O)N2CCC(C(=O)Nc3cccc(C)c3C)CC2)c(C)c1	.	?	11.3%	5.8%	-6.4%	5.5%
[O-]/C(=C(\C(=S)Nc1ccc(SC(F)F)cc1)[n+]1cccc(CO)c1)c1ccc(Cl)s1	28.2%	0.6%	25.1µM*	-4.6%	-12.1%	?
CCCOc1ccc(Br)cc1-c1cc(-c2ccc(Cl)cc2)[nH]c1-c1ccncc1	-5.5%	-0.9%	-12.7%	-2.0%	?	7.94µM*[quencher]
CC(=O)c1c(C)[nH]c(C(=O)Nc2ccccc2N2CCOCC2)c1C	-0.3%	-0.4%	-4.8%	1.3%	-2.1%	-5.2%
